Source: PubChem BioAssay (National Center for Advancing Translational Sciences (NCATS))
HepG2 viability = HepG2 cytotoxicity, counter-screen for TGF-b inhibitors; Potency, µM (series often up to 46.1 µM), for inactives: top-dose activity change, negative = cytotoxicity, actives largely listed as cytotoxic; HepG2 CAGA-GFP viability, ATP luminescence, 18 h; AID 588856; 0.76% of 410,000 active
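CellTiter-Glo luminescence gave cytotoxicity after 18 hours at 37 degrees C. The cells were HepG2 CAGA-GFP in 1% FBS DMEM, stimulated with 500 pg/mL TGF-beta after compound addition. %Activity was normalised to no-cell wells (complete cell-killing) and DMSO (no toxicity), and curves were fitted and classified.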
S2 tox = viability counter-screen for ATXN expression inhibitors | S2 cells (HEK-293 line with an ATXN2-luciferase reporter) viability, CellTiter-Fluor protease fluorescence, 24 h | Potency, µM (doses to about 56.7 µM), actives largely listed as cytotoxic | 0.49% of 400,000 active | AID 651635; further: nearly all actives have a fitted effect of over 40% in size
Apoferritin bind = binds horse apoferritin like a general anesthetic; apoferritin/1-aminoanthracene competitive binding, fluorescence; Potency, µM (series often up to 77.5 µM), inactives show at the highest dose activity change, negative = displacement, usual class: inhibitors; 0.074% of 350,000 active; further: on the % scale 0 is the no-effect control and ±100 the full control effect; nearly all actives have a fitted effect of over 20% in size
Target sequence (P02791 2-175 limits assumed): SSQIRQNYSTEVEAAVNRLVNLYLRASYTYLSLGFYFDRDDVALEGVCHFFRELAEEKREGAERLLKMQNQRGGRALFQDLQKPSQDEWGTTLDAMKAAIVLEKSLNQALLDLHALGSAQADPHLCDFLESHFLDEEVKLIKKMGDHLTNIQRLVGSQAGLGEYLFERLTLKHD
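Read-out: endpoint 1-AMA fluorescence, excitation 380 nm and emission 535 nm, after compounds sit 10 min at room temperature with 10 uM horse-spleen apoferritin in 50% saturated 1-AMA/PBS. Values come from four-parameter Hill fits.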
ATXN2 expr inh = reduces ATXN2 reporter expression in HEK-293 cells; HEK-293 ATXN2-luciferase reporter, luminescence, 24 h; AID 1745845; 0.72% of 360,000 active; Potency, µM (doses to about 57 µM), inactives show top-dose activity change, negative = inhibition, actives largely listed as inhibitors; further: on the % scale 0 is the no-effect control and ±100 the full control effect; nearly all actives have a fitted effect of over 55% in size
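qHTS (up to 57 uM final) was run with 24 h compound exposure of reporter cells at 37 °C. Each well was multiplexed: SteadyGlo luminescence measured ATXN2-luciferase expression after a fluorogenic Gly-Phe-AFC viability readout (25 uM final).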
TGFb inhibitor = TGF-b pathway inhibition; Potency, µM (highest dose often 46.1 µM), inactives show at the top dose activity, negative = inhibition, hits mostly inhibitors; 1.2% of 410,000 active; HepG2 CAGA-GFP TGF-b/SMAD3 reporter, GFP fluorescence, 18 h; TGF-beta stimulated, 500 pg/mL final; further: on the % scale 0 is the no-effect control and ±100 the full control effect; nearly all actives have a fitted effect of over 65% in size
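Read-out: total well GFP (ex488/em500-530) summed from mean per-cell fluorescence. Cells: HEPG2 CAGA-GFP, 1% FBS DMEM, 18 h at 37 degrees C with 500 pg/mL final TGF-beta. Unstimulated wells served as the full-inhibition control; stimulated DMSO wells = 0%.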
* = called active by the depositor; i = inactive; ? = inconclusive; nt = no result given; ! = repeats disagree; [ ] = remark or other dose. In the library only some 2.4% were active in any assay of this set; here they are far more common. The call rests on the fitted dose curve; in most records, active means well fitted curve in the direction sought with a large enough effect; inconclusive means small, poorly fitted or top-dose-only effect, or another doubt; inactive means no such curve, though single readings can be large; an effect the other way counts as inactive or inconclusive. Potency means the concentration at half of the fitted maximal effect.

SMILES	HepG2 viability	S2 tox	Apoferritin bind	ATXN2 expr inh	TGFb inhibitor
O=C(Nc1ccc(C(F)(F)F)cc1)C1CCCN(S(=O)(=O)c2cccc3cccnc23)C1 (stereo not given)	-33.6%	i	?	6.4%	11.2µM*
Cc1ncc(-c2ccnc(Nc3ccc(S(C)(=O)=O)cc3)n2)n1C(C)C	nt	nt	nt	3.43µM*	nt
CCN1/C(=C/C(C)=C/c2sc3ccccc3[n+]2CC)Sc2ccccc21	-91.4%	5.62µM*	?	?	4.47µM*
COc1ccc(Cn2c(SCc3ccc(C)cc3)nc3cc(OC)c(OC)cc3c2=N)cc1Cl	5.62µM*	15.8µM*	-0.9%	28.2µM*	?
CC[C@H](C)[C@H](NC(=O)[C@H](CCC(=O)O)NC(=O)[C@H](CC(N)=O)NC(=O)[C@@H](N)[C@@H](C)O)C(=O)N[C@H](C(=O)N[C@@H](CCC(=O)O)C(=O)N[C@@H](CCC(=O)O)C(=O)N[C@@H](CCC(N)=O)C(=O)N[C@@H](Cc1ccc(O)cc1)C(=O)N[C@H](C(=O)N1CCC[C@H]1C(=O)N[C@@H](CCC(N)=O)C(=O)N[C@@H](CO)C(=O)N[C@@H](CC(C)C)C(=O)N[C@@H](C)C(=O)N[C@H](C(=O)N[C@@H](CC(C)C)C(=O)N[C@@H](CCC(=O)O)C(=O)N[C@@H](CO)C(=O)N[C@H](C(=O)N[C@@H](Cc1ccccc1)C(=O)N[C@@H](CCC(N)=O)C(=O)N[C@@H](CCC(=O)O)C(=O)N[C@@H](CC(C)C)C(=O)NCC(=O)N[C@@H](CCCCN)C(=O)N[C@@H](CC(C)C)C(=O)N[C@H](C(=O)NCC(=O)N1CCC[C@H]1C(=O)N[C@@H](CC(N)=O)C(=O)N[C@@H](CO)C(=O)N[C@@H](CCC(N)=O)C(=O)O)[C@@H](C)O)C(C)C)[C@@H](C)O)[C@@H](C)O)C(C)C	nt	nt	-3.5%	nt	nt
Cc1cc2c(c(=O)o1)[C@H](O)[C@H]1O[C@@H]1C2=O	nt	nt	-6.9%[15.3 µM]	nt	nt
CC(C)(C)NC(=S)Nc1ccc(Nc2ccccc2)cc1	12.6µM*	?	?	-13.8%	?
CCN1CCN(c2cc(N3CCN(C(=O)c4ccco4)CC3)c3c4c(onc24)-c2ccccc2C3=O)CC1	25.1µM*	?	-10.9%	-31.7%	0.1%
O=S(=O)(Nc1cccc(C(F)(F)F)c1)c1ccc(-c2cnc(C3CC3)o2)cc1	12.6µM*	?	-11.2%	?	?
COc1ccccc1Cc1c(-c2ccc(C)cc2)nc2c(C)cc(Br)cn12	-17.4%	?	nt	0.0%	?
COc1ccc(CNCCC(c2ccc(OC(C)C)cc2)c2ccccc2OC)cc1 (stereo not given)	-79.5%	?	?	25.1µM*	?
Nc1ccc(-c2cc3ccccc3oc2=O)cc1	-25.9%	nt	-8.0%	0.282µM*	12.5%
COC(=O)CNC(c1ccccc1)c1cc(Br)ccc1NC(=O)CCN1CCOCC1 (stereo not given)	22.4µM*	?	-8.0%	nt	17.8µM*
CCC(C)[C@H]1COCCS(=O)(=O)N1Cc1ccc(Cl)cc1Cl (stereo not given in full)	-31.7%	i	-0.2%	-9.4%	10µM*!
COc1cccc(C(=O)c2sc(Nc3ccc(F)c(Cl)c3)nc2N)c1	-3.4%	i	-8.0%	7.3%	2.6%
O=C(C[C@H]1C/C=C\C[C@@H](Cc2ccc(F)cc2)C(=O)O[C@H](c2ccccc2)CNC1=O)NCCO	12.6µM*	i	nt	11.5%	-13.1%
NC(=S)N1OC[C@@H]2COc3ccc4ccccc4c3[C@@H]21	-23.4%	i	?	14.1µM*	?
CC1=NOC2(C1)N(C)c1ccccc1C2(C)C (stereo not given)	-6.6%	i	-14.7%	-4.3%	10.5%
CC(C)CN(C(=O)CN(C)S(=O)(=O)c1ccc(Cl)cc1)C1CCS(=O)(=O)C1 (stereo not given)	2.3%	i	-1.3%	-0.4%	?
CCN(CC)c1c([N+](=O)[O-])ncn1C	10.1%	?	-11.7%	-1.7%	?
CCCCCCCC(=O)Nc1ccc(C(=O)N/N=C/c2cccc([N+](=O)[O-])c2)cc1	8.3%	7.94µM*	-6.3%	?	-9.4%
COC(=O)C[C@H]1c2cc(F)ccc2S(=O)(=O)N1C1CC1	2.1%	nt	nt	nt	-6.2%
O=[N+]([O-])c1ccc(/C=N/n2c(CO)nc3ccccc32)s1	-13.5%	i	2.7%	?	?
CCOC(=O)CNC(c1ccccc1)c1cc(Br)ccc1NC(=O)CCN1CCOCC1 (stereo not given)	12.6µM*	?	-6.5%	nt	?
CC(C)CN(C(=O)CCNC(=O)c1ccc(Cl)cc1)C1CCS(=O)(=O)C1 (stereo not given)	-1.3%	28.2µM*	nt	?	-1.3%
SMILES	HepG2 viability	S2 tox	Apoferritin bind	ATXN2 expr inh	TGFb inhibitor
O=C1c2cccc3c([N+](=O)[O-])ccc(c23)C(=O)N1c1ccc(Cl)cn1	-0.6%	nt	-13.1%	?	28.0%
CC1Cc2ccccc2N1S(=O)(=O)c1nnc(NC(=O)c2ccccc2)s1 (stereo not given)	-28.7%	?	-7.4%	-17.0%	14.1µM*
O=C(Nc1cc(Br)ccc1O)C1CC(c2ccccc2Cl)=NO1 (stereo not given)	-57.1%	i	-23.3%	4.7%	15.8µM*
CCN1C(=S)N[C@@H](CCc2ccccc2)C(C(=O)OC)=C1C	-1.4%	?	-9.7%	-9.6%	?
CC(Oc1ccccc1)C(=O)NCC1Cc2cc(F)cc(-c3ccccn3)c2O1 (stereo not given)	nt	i	nt	nt	nt
CCCCNS(=O)(=O)c1ccc(NC(=O)C2c3ccccc3Oc3ccccc32)cc1	10µM*	i	-5.7%	-31.5%	?
CCOc1ccc(S(=O)(=O)Nc2cc(SCC(=O)O)c(O)c3ccccc23)cc1	12.6µM*	?	?	nt	5.01µM*
O=C(NCc1ccncc1)C12C[C@H]3C[C@@H](C1)CC(c1ccc(Cl)cc1)(C3)C2	nt	nt	nt	-4.0%	nt
O=C(c1ccccc1)C(CCc1ccccn1)CCc1ccccn1	-6.0%	i	nt	15.7%	3.6%
O=S(=O)(Cc1cc(Cl)nc(-c2ccccc2)n1)c1ccccc1	-18.3%	?	1.4%	31.6µM*	?
COc1ccccc1Nc1nn2c(=O)c3ccc(C(=O)NCc4ccc(F)cc4)cc3nc2s1	3.98µM*	?	-4.9%	?	3.16µM*
CCOC(=O)C1(C)CCCN(C(=O)C(c2ccccc2)c2ccccc2)C1 (stereo not given)	-17.1%	?	nt	-10.2%	6.7%
CCC1CCCCN1CCCNC(=O)c1ccc2c(c1)N(Cc1ccccc1)C(=O)c1ccccc1S2(=O)=O (stereo not given)	-51.4%	nt	-10.4%	nt	nt
COc1ccc(Cn2ccc3nc(C)c(C(=O)N4CCN(c5cc(C)ccc5C)CC4)cc3c2=O)cc1	-19.6%	?	?	?	15.8µM*
CCc1cccc(-n2c(=O)c3cccnc3n2CC(=O)Nc2ccc(OC)c(Cl)c2)c1	-4.4%	nt	58.7%	nt	-15.2%
CS(=O)(=O)c1ccc(C(=O)OCC(=O)Nc2ccc(OC(F)(F)F)cc2)cc1[N+](=O)[O-]	-105.3%	nt	nt	nt	?
COc1ccc(Nc2nc(N)c(C(=O)c3ccc(F)cc3)s2)cc1	-5.5%	?	-21.2%	nt	-21.5%
CS/C(N)=N/N=C/c1cc(Br)cc(Br)c1O	-64.7%	i	46.2%	nt	6.31µM*
COc1ccc(Cl)c(Cn2cnc3c(cnn3C(C)(C)C)c2=O)c1F	1.2%	nt	nt	nt	1.4%
COc1ccccc1-c1oc2ccccc2c1C#CC1(N)CCCCC1	-101.3%	25.1µM*	nt	?	?
Cc1ccc(Oc2ccc(C(F)(F)F)cc2[N+](=O)[O-])c([N+](=O)[O-])n1	22.4µM*	?	0.4%	52.7%	15.3%
O=C1C(Cl)=C(NCCN2CCOCC2)C(=O)c2ccccc21	17.8µM*	?	-15.1%	-35.8%	?
O=c1[nH]c(Nc2ccccc2Cl)cc2ccccc12	-4.6%	i	nt	3.8%	-22.3%
Cn1c(=O)[nH]c(=O)c2c1nc([N+](=O)[O-])n2Cc1ccccc1	5.01µM*	5.97µM*	-9.6%	?	5.01µM*
